Measurements reported in paper PMC5540273 (PLoS ONE, 2017).
“And” between values parts separate entries of the source, which are not always exact repeats. Equal entries are not always repeated. Where two headings read alike, the source gives them in different places.

How the values were obtained:
HUNK = settings: concentration: 1 μM, replicates: in singlicate; n = 1
ICK = settings: n = 1
IGF1R = settings: n = 1
IKK-alpha = test system: T1, IKK-alpha; settings: n = 1
T1 construct: gene CHUK

IKK-beta = test system: T2, IKK-beta; settings: n = 1
T2 construct: gene IKBKB

IKK-epsilon = test system: T3, IKK-epsilon; settings: n = 1
T3 construct: gene IKBKE

INSRR = settings: n = 1
INSR = settings: n = 1
IRAK1 = settings: n = 1
IRAK3 = settings: concentration: 1 μM, replicates: in singlicate; n = 1
IRAK4 = settings: n = 1
ITK = settings: n = 1
[1] = test system: JAK1(JH1domain-catalytic); settings: n = 1
[2] = test system: JAK1(JH2domain-pseudokinase); settings: concentration: 1 μM, replicates: in singlicate; n = 1
[3] = test system: JAK2(JH1domain-catalytic); settings: n = 1
[4] = test system: JAK3(JH1domain-catalytic); settings: concentration: 1 μM, replicates: in singlicate; n = 1
JNK1 = test system: T4, JNK1; settings: n = 1
T4 construct: gene MAPK8

JNK2 = test system: T5, JNK2; settings: n = 1
T5 construct: gene MAPK9

JNK3 = test system: T6, JNK3; settings: n = 1
T6 construct: gene MAPK10

KIT-autoinhibited = settings: n = 1
[5] = concentration: 1 μM, replicates: in singlicate
[6] = concentration: 1 μM,replicates: in singlicate, 1 µM
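Further: KINOMEscan kinase panel screen.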

Compound: Cc1cccc(-c2nc(C)cc(Nc3ccncc3)n2)n1 [GSK257997]
- %Inh (HUNK): 7%
- %Inh (ICK; [5]): 0%
- %Inh (IGF1R; [5]): 5%
- %Inh (IKK-alpha; [5]): 0%
- %Inh (IKK-beta; [5]): 13%
- %Inh (IKK-epsilon; [5]): 12%
- %Inh (INSRR; [5]): 0%
- %Inh (INSR; [5]): 3%
- %Inh (IRAK1; [5]): 0%
- %Inh (IRAK3): 0%
- %Inh (IRAK4; [5]): 1%
- %Inh (ITK; [5]): 12%
- %Inh [1, 5]: 13%
- %Inh [2]: 0%
- %Inh [3, 5]: 0%
- %Inh [4]: 0%
- %Inh (JNK1; [5]): 4%
- %Inh (JNK2; [5]): 43%
- %Inh (JNK3; [5]): 32%
- %Inh (KIT-autoinhibited; [5]): 0%

Compound: O=C(O)COc1ncnc2cc(-c3ccc4[nH]ncc4c3)sc12
- %Inh (HUNK): 18%
- %Inh (ICK; [5]): 31%
- %Inh (IGF1R; [5]): 0%
- %Inh (IKK-alpha; [5]): 28%
- %Inh (IKK-beta; [5]): 19%
- %Inh (IKK-epsilon; [5]): 4%
- %Inh (INSRR; [5]): 19%
- %Inh (INSR; [5]): 0%
- %Inh (IRAK1; [5]): 29%
- %Inh (IRAK3): 38%
- %Inh (IRAK4; [5]): 0%
- %Inh (ITK; [5]): 0%
- %Inh [1, 5]: 0%
- %Inh [2]: 44%
- %Inh [3, 5]: 16%
- %Inh [4]: 46%
- %Inh (JNK1; [5]): 30%
- %Inh (JNK2; [5]): 21%
- %Inh (JNK3; [5]): 15%
- %Inh (KIT-autoinhibited; [5]): 30%

Compound: CSc1nn2c(=O)cc(N3CCOCC3)nc2n1Cc1cccc(C(F)(F)F)c1C [GSK2363608]
- %Inh (HUNK): 0%
- %Inh (ICK; [6]): 0% and 12%
- %Inh (IGF1R; [6]): 0% and 7%
- %Inh (IKK-alpha; [6]): 2% and 3%
- %Inh (IKK-beta; [6]): 26% and 22%
- %Inh (IKK-epsilon; [6]): 0% and 13%
- %Inh (INSRR; [6]): 0% and 8%
- %Inh (INSR; [6]): 6% and 0%
- %Inh (IRAK1; [6]): 5% and 21%
- %Inh (IRAK3): 0%
- %Inh (IRAK4; [6]): 12% and 18%
- %Inh (ITK; [6]): 2% and 12%
- %Inh [1, 6]: 13% and 30%
- %Inh [2]: 0%
- %Inh [3, 6]: 100% and 0%
- %Inh [4]: 0%
- %Inh (JNK1; [6]): 2% and 16%
- %Inh (JNK2; [6]): 15% and 5%
- %Inh (JNK3; [6]): 7% and 3%
- %Inh (KIT-autoinhibited; [6]): 2% and 0%

Compound: COc1ccc(C2=C(Nc3cccc(C(=O)O)c3)C(=O)NC2=O)cc1 [SB-390765]
- %Inh (HUNK): 19%
- %Inh (ICK; [5]): 29%
- %Inh (IGF1R; [5]): 0%
- %Inh (IKK-alpha; [5]): 16%
- %Inh (IKK-beta; [5]): 23%
- %Inh (IKK-epsilon; [5]): 3%
- %Inh (INSRR; [5]): 4%
- %Inh (INSR; [5]): 13%
- %Inh (IRAK1; [5]): 28%
- %Inh (IRAK3): 0%
- %Inh (IRAK4; [5]): 0%
- %Inh (ITK; [5]): 0%
- %Inh [1, 5]: 0%
- %Inh [2]: 18%
- %Inh [3, 5]: 12%
- %Inh [4]: 0%
- %Inh (JNK1; [5]): 41%
- %Inh (JNK2; [5]): 32%
- %Inh (JNK3; [5]): 33%
- %Inh (KIT-autoinhibited; [5]): 14%

Compound: CN1C(=O)C(Nc2ccc(Cl)c(C(=O)O)c2)=C(c2ccc(Cl)cc2)C1=O [SB-404290]
- %Inh (HUNK): 32%
- %Inh (ICK; [5]): 20%
- %Inh (IGF1R; [5]): 0%
- %Inh (IKK-alpha; [5]): 0%
- %Inh (IKK-beta; [5]): 17%
- %Inh (IKK-epsilon; [5]): 0%
- %Inh (INSRR; [5]): 14%
- %Inh (INSR; [5]): 0%
- %Inh (IRAK1; [5]): 0%
- %Inh (IRAK3): 0%
- %Inh (IRAK4; [5]): 0%
- %Inh (ITK; [5]): 4%
- %Inh [1, 5]: 0%
- %Inh [2]: 17%
- %Inh [3, 5]: 8%
- %Inh [4]: 0%
- %Inh (JNK1; [5]): 26%
- %Inh (JNK2; [5]): 2%
- %Inh (JNK3; [5]): 7%
- %Inh (KIT-autoinhibited; [5]): 0%

Compound: Cl.Oc1ccc(-c2nc(-c3ccccc3)[nH]c2-c2ccncc2)cc1 [SB-428218]
- %Inh (HUNK): 42%
- %Inh (ICK; [5]): 3%
- %Inh (IGF1R; [5]): 8%
- %Inh (IKK-alpha; [5]): 0%
- %Inh (IKK-beta; [5]): 0%
- %Inh (IKK-epsilon; [5]): 12%
- %Inh (INSRR; [5]): 0%
- %Inh (INSR; [5]): 3%
- %Inh (IRAK1; [5]): 33%
- %Inh (IRAK3): 0%
- %Inh (IRAK4; [5]): 18%
- %Inh (ITK; [5]): 10%
- %Inh [1, 5]: 4%
- %Inh [2]: 36%
- %Inh [3, 5]: 0%
- %Inh [4]: 0%
- %Inh (JNK1; [5]): 2%
- %Inh (JNK2; [5]): 0%
- %Inh (JNK3; [5]): 0%
- %Inh (KIT-autoinhibited; [5]): 18%

Compound: O=S(=O)(c1ccc(-c2ccnc3[nH]ccc23)cc1)N1CCCC1 [GSK846226]
- %Inh (HUNK): 0%
- %Inh (ICK; [5]): 0%
- %Inh (IGF1R; [5]): 0%
- %Inh (IKK-alpha; [5]): 29%
- %Inh (IKK-beta; [5]): 94.3%
- %Inh (IKK-epsilon; [5]): 31%
- %Inh (INSRR; [5]): 0%
- %Inh (INSR; [5]): 0%
- %Inh (IRAK1; [5]): 8%
- %Inh (IRAK3): 22%
- %Inh (IRAK4; [5]): 2%
- %Inh (ITK; [5]): 10%
- %Inh [1, 5]: 16%
- %Inh [2]: 3%
- %Inh [3, 5]: 86%
- %Inh [4]: 0%
- %Inh (JNK1; [5]): 26%
- %Inh (JNK2; [5]): 24%
- %Inh (JNK3; [5]): 17%
- %Inh (KIT-autoinhibited; [5]): 0%

Compound: CN(C)CCN(C)C(=O)c1cc(-c2ccncc2)c(-c2ccc(Cl)c(O)c2)o1.Cl.Cl [SB-710397]
- %Inh (HUNK): 38%
- %Inh (ICK; [5]): 10%
- %Inh (IGF1R; [5]): 7%
- %Inh (IKK-alpha; [5]): 44%
- %Inh (IKK-beta; [5]): 35%
- %Inh (IKK-epsilon; [5]): 34%
- %Inh (INSRR; [5]): 0%
- %Inh (INSR; [5]): 0%
- %Inh (IRAK1; [5]): 56%
- %Inh (IRAK3): 0%
- %Inh (IRAK4; [5]): 43%
- %Inh (ITK; [5]): 13%
- %Inh [1, 5]: 18%
- %Inh [2]: 0%
- %Inh [3, 5]: 49%
- %Inh [4]: 0%
- %Inh (JNK1; [5]): 27%
- %Inh (JNK2; [5]): 29%
- %Inh (JNK3; [5]): 35%
- %Inh (KIT-autoinhibited; [5]): 0%

Compound: CCn1c(-c2ccccn2)nc2cnccc21 [SB-736398]
- %Inh (HUNK): 7%
- %Inh (ICK; [5]): 9%
- %Inh (IGF1R; [5]): 19%
- %Inh (IKK-alpha; [5]): 37%
- %Inh (IKK-beta; [5]): 17%
- %Inh (IKK-epsilon; [5]): 0%
- %Inh (INSRR; [5]): 0%
- %Inh (INSR; [5]): 0%
- %Inh (IRAK1; [5]): 45%
- %Inh (IRAK3): 100%
- %Inh (IRAK4; [5]): 37%
- %Inh (ITK; [5]): 0%
- %Inh [1, 5]: 0%
- %Inh [2]: 0%
- %Inh [3, 5]: 17%
- %Inh [4]: 0%
- %Inh (JNK1; [5]): 24%
- %Inh (JNK2; [5]): 19%
- %Inh (JNK3; [5]): 8%
- %Inh (KIT-autoinhibited; [5]): 0%
